# Data taken from PubChem BioAssay (Tox21).
# Inconclusive results are not listed. A call without a number means that no potency is given here. Activity calls are given as the source filed them. Calls follow the shape of the dose curve; as a rule, active = well fitted cell-killing curve with a large enough effect in the repeat runs; inconclusive = weak or mixed curves, or effect the other way; inactive = flat fitted curve, though single readings scatter.
# Assays:
# [1] = cAMP Responsive Elements (CRE) small molecule antagonists, cell-based qHTS assay: qHTS cell viability counter screen (AID 2060913); details: CRE-bla HEK293T viability, CellTiter-Glo luminescence, 5 h; series mostly up to 92.4 µM; also: nearly all actives have a fitted effect of over 40% in size
# Outline: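 Steps: cells plated and held 18 hrs at 37 C/5% CO2; compounds and NKH477 (0.25 uM final) added; 3 hrs incubation; reporter substrate read; CellTiter-Glo added to measure cytotoxicity by luminescence.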
# [2] = cAMP Responsive Elements (CRE) small molecule agonists, cell-based qHTS assay: qHTS cell viability counter screen (AID 2060914); details: CRE-bla HEK293T viability, CellTiter-Glo luminescence, 5 h; series mostly up to 92.4 µM;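 also: viability read after 3 h of compound exposure; nearly all actives have a fitted effect of over 50% in size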
# Outline: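 Cells are seeded and incubated 18 h, treated with compounds in DMSO for 3 h, read for the bla reporter, then given CellTiter-Glo; luminescence is measured after 30 min at room temperature.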
SMILES,Potency [1],Potency [2]
CCCCCCCCSCCO,inactive,inactive
CCCCCCCCOS(=O)(=O)O,inactive,inactive
CC(=O)CCc1ccc(O)cc1,inactive,inactive
NC(=O)c1ccccc1[N+](=O)[O-],inactive,inactive
CCCCCCCCCCO[C@@H]1O[C@H](CO)[C@@H](O)[C@H](O)[C@H]1O,inactive,inactive
CCCCC/C=C\CCC=O,inactive,inactive
CCCOC(=O)NCCCN(C)C,inactive,inactive
C=COC(=O)C(C)(CC)CCC(C)C (stereo not drawn),inactive,inactive
CN(C)CCc1c[nH]c2ccc(CS(=O)(=O)N3CCCC3)cc12,inactive,inactive
